Reference: PubChem BioAssay AID504652 (National Center for Advancing Translational Sciences (NCATS), 2011)
Values joined by “and” are separate entries in the source; they are usually repeats but may differ in a detail not shown here. Identical values can stand only once. About 11,000 (3.1%) of roughly 360,000 compounds were called active. No stated cut-off is given here; in the data, active means activity change below about -30%; inactive means the rest. This excerpt belongs to a sample that is enriched for actives. Some compounds were tested as several samples or in several runs, with calls that do not always agree.
On the % scale 0 is the no-effect control and ±100 the full control effect.

These compounds were tested against D(1A) dopamine receptor (Homo sapiens) (UniProt P21728) (assay: Antagonist of Human D 1 Dopamine Receptor: qHTS). Settings: HEK293 TREx D1 cells, calcium flux, dopamine EC80; at 10 µM; stronger effect = lower value.
Chain of D(1A) dopamine receptor (Homo sapiens) (P21728 whole entry, looked up): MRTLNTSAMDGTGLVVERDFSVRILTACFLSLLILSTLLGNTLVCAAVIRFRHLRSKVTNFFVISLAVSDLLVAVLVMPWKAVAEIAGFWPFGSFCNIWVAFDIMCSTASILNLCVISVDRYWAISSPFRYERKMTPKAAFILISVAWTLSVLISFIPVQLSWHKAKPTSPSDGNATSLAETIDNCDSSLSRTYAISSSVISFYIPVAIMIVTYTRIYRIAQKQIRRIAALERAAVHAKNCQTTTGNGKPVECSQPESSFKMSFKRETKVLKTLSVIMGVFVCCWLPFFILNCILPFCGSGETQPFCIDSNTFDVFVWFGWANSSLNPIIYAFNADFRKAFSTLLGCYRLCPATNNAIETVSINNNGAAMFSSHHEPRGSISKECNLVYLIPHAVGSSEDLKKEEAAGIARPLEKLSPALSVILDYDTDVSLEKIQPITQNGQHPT
How it was run: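 Tetracycline-induced HEK293 T-REx cells with force-coupled D1 receptor were loaded with a no-wash calcium dye. Compound was added after a 10 s baseline and read kinetically for 180 s; EC80 dopamine was then added and calcium flux followed another 180 s.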
For `Cc1c(Cl)cccc1NC(=O)Cn1cc(C(=O)c2cccs2)c2ccccc21`, the activity change, negative = inhibition was -23.5% (inactive).
In the case of `COc1ccc(OCCCn2c(C3CC(=O)N(c4ccc(F)cc4)C3)nc3ccccc32)cc1` (stereo not drawn), the activity change, negative = inhibition is reported as -46.1% (active).
With `O=C(NCc1ccc2c(c1)OCO2)c1c(O)nc2sccn2c1=O` the activity change, negative = inhibition was 2.36% (inactive).
`CCOc1cccc(SCc2noc(C(=O)NC(C)C)c2C(=O)O)c1` was tested, and the activity change, negative = inhibition was 3.21% (inactive).
With `Cn1nnnc1SCCCNCc1cccc(OCc2ccc(Cl)cc2)c1` the activity change, negative = inhibition was -15.2% (inactive).
In the case of `COc1cccc(COC(=O)C2CCN(S(=O)(=O)c3ccc(Cl)cc3)CC2)c1OC`, the activity change, negative = inhibition is reported as -32.8% (active).
With `COc1ccccc1C1C(C(=O)N2CCCCC2)=C(C)Nc2nc3ccccc3n21` (stereo not drawn) the activity change, negative = inhibition was 3.49% (inactive).
`O=C(/C=C/c1ccccc1)Nc1cc(-c2nc3cc(Cl)ccc3o2)ccc1Cl` was tested, and the activity change, negative = inhibition was -9.92% (inactive).
In the case of `CN(C(=O)c1cccc(OC2CCN(S(=O)(=O)N(C)C)CC2)c1)C1CCOC1` (stereo not drawn), the activity change, negative = inhibition is reported as -17.2% (inactive).
For `COc1cc(C)ccc1OCCSc1nc2ccc(NC(=O)c3ccc(C)cc3)cc2s1`, the activity change, negative = inhibition was 5.21% (inactive).
`CC(=O)c1c(C)n(-c2ccc(N(C)C)cc2)c2ccc(OCC(N)=O)cc12` was tested, and the activity change, negative = inhibition was 4.08% (inactive).
`N/C(=N\OC(=O)Nc1ccccc1)c1ccno1` was tested, and the activity change, negative = inhibition was -30.9% (active).
With `O=C(CN1CCc2cc3c(cc2C1)OCCCO3)Nc1ccccc1` the activity change, negative = inhibition was -19.4% (inactive).
`Cc1ccc(S(=O)(=O)N2CCCc3cc(NS(=O)(=O)c4cc(C)ccc4C)ccc32)cc1` was tested, and the activity change, negative = inhibition was -3.71% (inactive).
For `Cc1ccc(NC2=C(c3ccc(C(F)(F)F)cc3)C(=O)c3ccccc32)cc1F`, the activity change, negative = inhibition was -32.9% (active).
For `COc1ccc2cc1Oc1ccc(cc1)C[C@H]1c3cc(c(OC)cc3CCN1C)Oc1c(O)c(OC)cc3c1[C@H](C2)N(C)CC3`, the activity change, negative = inhibition was -27.6% (inactive).
For `O=S1(=O)CCN2C(=N1)SC1=C2CCN(Cc2ccccc2)C1`, the activity change, negative = inhibition was 2.33% (inactive).
With `Cc1ccc(CCNC(=O)c2ccc(CS(=O)(=O)Cc3cccc(C)c3)o2)cc1` the activity change, negative = inhibition was -10.5% (inactive).
In the case of `CC(C)(C)NC(=O)CSc1nnc(NC(=O)CCc2ccccc2)s1`, the activity change, negative = inhibition is reported as -22.4% (inactive).
For `COc1ccc(NS(=O)(=O)c2ccc(N3CCN(CCO)CC3)c([N+](=O)[O-])c2)cc1`, the activity change, negative = inhibition was -20.8% (inactive).
`COc1ccccc1CNC(=O)C(Cc1ccccc1)NS(=O)(=O)c1ccc2c(c1)oc(=O)n2C` (stereo not drawn) was tested, and the activity change, negative = inhibition was 3.15% (inactive).
With `CCOCCCNC(=O)c1ccc2nc(CCc3ccccc3)oc2c1` the activity change, negative = inhibition was -1.1% (inactive).
`CC(C)(C)n1nc2c(c1NC(=O)c1cc3ccccc3o1)CSC2` was tested, and the activity change, negative = inhibition was 6.7% (inactive).
In the case of `COc1ccc(S(=O)(=O)c2cn(C)c3cc(N4CCCCC4)c(F)cc3c2=O)cc1`, the activity change, negative = inhibition is reported as -5.11% (inactive).
`CC(=O)Nc1ccc2nc(SCCOc3cc(C)cc(C)c3)sc2c1` was tested, and the activity change, negative = inhibition was -35.7% (active).
With `Cn1c(CC(=O)NNC(=O)c2ccccc2F)nc2ccccc21` the activity change, negative = inhibition was -11.4% (inactive).
`O=C(/C=C/c1ccc(Cl)cc1)N1CCN(c2ccccc2[N+](=O)[O-])CC1` was tested, and the activity change, negative = inhibition was -7.39% (inactive).
`CCOc1cc(C)c(S(=O)(=O)NCc2ccccn2)cc1C` was tested, and the activity change, negative = inhibition was -15% (inactive).
For `CCc1ccc(NC(=O)CCCc2nnc3n(CCCOC)c(=O)c4sccc4n23)cc1`, the activity change, negative = inhibition was -2.77% (inactive).
For `Cc1ccc(C)c2sc(NC(=O)c3ccc(S(=O)(=O)N4CCCC4)cc3)nc12`, the activity change, negative = inhibition was 5.67% (inactive).
In the case of `CCC(C(=O)Nc1ccc(C(C)C)cc1)c1ccccc1` (stereo not drawn), the activity change, negative = inhibition is reported as -50.8% (active).
For `COc1ccc(N2CCN(C(=O)c3c(C)oc4nc(C)nc(N5CCCC5)c34)CC2)cc1`, the activity change, negative = inhibition was -1.85% (inactive).
In the case of `CN1CCN(c2oc(-c3ccc(COc4ccc(Cl)cc4)o3)nc2C#N)CC1`, the activity change, negative = inhibition is reported as -30.2% (active).
With `O=C(O)c1ccc(/C=C2\SC(=S)N(NC(=O)c3ccc(Br)cc3)C2=O)cc1` the activity change, negative = inhibition was -2.74% (inactive).
With `COCCNC(=O)c1ccc(S(=O)(=O)c2ccc(Cl)cc2)c(NC(C)=O)c1` the activity change, negative = inhibition was -3.29% (inactive).
In the case of `COc1cccc(NC(=O)C(=O)NCC(c2ccc3c(c2)OCO3)N2CCN(C)CC2)c1` (stereo not drawn), the activity change, negative = inhibition is reported as 27.8% (inactive).
With `COC(=O)c1ccccc1NC(=O)c1ccc2c(=O)n3c(nc2c1)CCCCC3` the activity change, negative = inhibition was 5.25% (inactive).
With `C/C(=N\NC(=O)C1(C)CC1(Br)Br)c1ccc(C)cc1C` (stereo not drawn) the activity change, negative = inhibition was -58.1% (active).
`Cc1cccc(-n2nc3c(c2NC(=O)c2cc4ccccc4o2)CS(=O)(=O)C3)c1` was tested, and the activity change, negative = inhibition was -49.1% (active).
In the case of `Fc1ccc(CN2CCc3nc(Nc4ccccc4)ncc3C2)cc1F`, the activity change, negative = inhibition is reported as 5.84% (inactive).
`CC1Cc2cc(S(=O)(=O)CCC(=O)Nc3ccc(F)c(Cl)c3)ccc2N1C(=O)C1CC1` (stereo not drawn) was tested, and the activity change, negative = inhibition was -8.79% (inactive).
`Cc1cccc(OCC(O)Cn2c(=N)n(CCN3CCOCC3)c3ccccc32)c1` (stereo not drawn) was tested, and the activity change, negative = inhibition was -8.76% (inactive).
For `COc1ccc(C)cc1S(=O)(=O)NC1CCCCC1`, the activity change, negative = inhibition was 2.79% (inactive).
For `COc1ccc(Cl)cc1NC(=O)NC(C)C(C)(C)C` (stereo not drawn), the activity change, negative = inhibition was -26.1% (inactive).
In the case of `CC(=O)Nc1ccc(NC(=O)CCCc2nc(-c3ccc(C(C)(C)C)cc3)no2)cc1`, the activity change, negative = inhibition is reported as 2.77% (inactive).
In the case of `O=C(Nn1cnnc1)c1ccc([N+](=O)[O-])cc1`, the activity change, negative = inhibition is reported as -2.94% (inactive).
For `CCc1ccc(C2C(C(=O)Nc3ccccc3)=C(C)Nc3c(C(=O)Nc4ccc(C)cc4)cnn32)cc1` (stereo not drawn), the activity change, negative = inhibition was -24.1% (inactive).
`Cc1n[nH]c(C)c1S(=O)(=O)N1CCCC(C(=O)Nc2ccc(Br)cc2)C1` (stereo not drawn) was tested, and the activity change, negative = inhibition was 2.22% (inactive) and -57.1% (active).
In the case of `CCc1nccn1S(=O)(=O)c1cc(Br)ccc1Br`, the activity change, negative = inhibition is reported as -13.3% (inactive).
With `COc1ccccc1NC(=O)CCN1CCN(c2ccc(Cl)cc2)CC1` the activity change, negative = inhibition was -41% (active).
For `CN(CC1CCCO1)S(=O)(=O)c1ccc(C(=O)Nc2ccc([N+](=O)[O-])cc2)cc1` (stereo not drawn), the activity change, negative = inhibition was -32.3% (active).
With `O=C(Nc1ccccc1)C1CCN(C(=O)c2ccc(Br)cc2)CC1` the activity change, negative = inhibition was -21.4% (inactive).
In the case of `Cc1ccc(-c2cnc(C3CC3)o2)cc1S(=O)(=O)Nc1cccc(C)c1C`, the activity change, negative = inhibition is reported as 9.76% (inactive).
`CCOC(=O)C1CCN(c2csc3ccc(C)cc3c2=O)CC1` was tested, and the activity change, negative = inhibition was 6.24% (inactive).
In the case of `COc1ccc(C(CCNCc2ccccc2F)c2ccc(F)cc2)cc1` (stereo not drawn), the activity change, negative = inhibition is reported as -7.29% (inactive).
For `CCOC(=O)C1CCN(c2ncnc3c2c(-c2ccccc2)cn3-c2cccc(C)c2)CC1`, the activity change, negative = inhibition was 7.99% (inactive).
For `Cc1ccc(C)c(N2CCN(C(=O)CCc3c(C)nc4c(c3C)c(=O)n(C)c(=O)n4C)CC2)c1`, the activity change, negative = inhibition was 7.99% (inactive).
`COc1ccccc1Nc1cc(C(=O)NCCCN(C)C2CCCCC2)c2ccccc2n1` was tested, and the activity change, negative = inhibition was -69.1% (active).
`COc1ccccc1NC(=O)Nc1nnc(Cc2ccc(F)cc2)s1` was tested, and the activity change, negative = inhibition was -35.5% (active).
For `CC(=O)NCCn1c(SCC(=O)Nc2ccc(C)cc2)nc2ccccc2c1=O`, the activity change, negative = inhibition was 1.17% (inactive) and -18.8% (inactive).
With `COC(=O)[C@H](Cc1ccccc1)NC(=O)Nc1ccc(S(N)(=O)=O)cc1` the activity change, negative = inhibition was -6.59% (inactive).
For `Cn1c(CNc2nc(-c3ccccc3)cs2)nnc1SCC(=O)c1ccccc1`, the activity change, negative = inhibition was -24.4% (inactive).
In the case of `CCC(C(=O)Nc1cccc(Cl)c1C)n1nc(-c2ccc(C)cc2)ccc1=O` (stereo not drawn), the activity change, negative = inhibition is reported as 6.67% (inactive).
With `Cc1cc(F)ccc1NS(=O)(=O)c1ccc(-n2cccn2)cc1` the activity change, negative = inhibition was -14% (inactive).
With `Cc1ccc(Nc2ccc3cc(S(=O)(=O)N4CCCCC4)ccc3n2)cc1F` the activity change, negative = inhibition was -15.5% (inactive).
In the case of `COc1ccccc1NC(=O)CN1C(=O)c2ccccc2Sc2ccc(C(=O)N3CCCC3)cc21`, the activity change, negative = inhibition is reported as 9.27% (inactive).
With `CCCc1ccc(OCc2ccc(C(=O)N/N=C/c3cccc([N+](=O)[O-])c3)o2)c(OC)c1` the activity change, negative = inhibition was -9.05% (inactive).
In the case of `O=CN1CCN(C(=O)c2ccc(Br)o2)CC1`, the activity change, negative = inhibition is reported as -36.1% (active).
With `O=C1CCCc2c1[nH]c1ccc(Br)cc21` the activity change, negative = inhibition was 12% (inactive).
For `COc1cc2c(=O)c(S(=O)(=O)c3ccc(C(C)C)cc3)cn(Cc3ccccc3C)c2cc1OC`, the activity change, negative = inhibition was 22.6% (inactive).
With `COc1ccc(-c2onc(C)c2C)cc1S(=O)(=O)NCCc1ccccc1` the activity change, negative = inhibition was -3.85% (inactive).
`CCOC(=O)N1CCN(S(=O)(=O)N2CCCC(C(=O)NCCCN3CCC(C)CC3)C2)CC1` (stereo not drawn) was tested, and the activity change, negative = inhibition was 2.88% (inactive).
For `COc1cccc(COC(=O)C2CCN(S(=O)(=O)c3cccs3)CC2)c1OC`, the activity change, negative = inhibition was -15.5% (inactive).
With `CCOC(=O)CCC(=O)OCC(=O)NC(C)C1CC2CCC1C2` (stereo not drawn) the activity change, negative = inhibition was -3.11% (inactive).
For `O=c1[nH]cnc2c1c(-c1ccccc1)cn2-c1ccc(F)cc1`, the activity change, negative = inhibition was -39.4% (active).
`COc1cccc(CN(C)CC(=O)NCc2ccccc2Cl)c1OC` was tested, and the activity change, negative = inhibition was -23.2% (inactive).
For `Clc1ccc(CSc2nncn3c2cc2occc23)cc1`, the activity change, negative = inhibition was -0.2% (inactive).
With `CCOc1cc(/C=C(\C#N)C(=O)Nc2ccccc2C)ccc1OCc1cc(=O)n2nc(CC)sc2n1` the activity change, negative = inhibition was 4.8% (inactive).
In the case of `CCOC(=O)C1CCCN(C(=O)Cn2ncc3c(C)n(Cc4ccc(F)cc4)c(C)c3c2=O)C1` (stereo not drawn), the activity change, negative = inhibition is reported as -36.8% (active).
`CC1CCN(C(=O)C2CCN(S(=O)(=O)N3CCC4(CC3)OCCO4)CC2)CC1` was tested, and the activity change, negative = inhibition was -37.8% (active).
In the case of `Cc1n[nH]c(C)c1S(=O)(=O)N1CCCC(C(=O)NCC2COc3ccccc3O2)C1` (stereo not drawn), the activity change, negative = inhibition is reported as 4.33% (inactive).
With `CC1CCN(C(=O)Cn2c(=O)n(-c3ccc(Cl)cc3)c(=O)c3c4c(sc32)CCC4)CC1` the activity change, negative = inhibition was -0.901% (inactive).
`COC(=O)c1sccc1NC(=O)CCC1CCCC1` was tested, and the activity change, negative = inhibition was 1.13% (inactive).
